High-throughput results: PubChem, National Center for Advancing Translational Sciences (NCATS)
The list is not random: actives were taken first. Their share in the collection is about 3.4%.
Sm TGR block: S. mansoni TGR enzyme inhibition; actives 3% (n = 360,000); Q962Y6; AID 485364; Potency, µM (doses to about 114 µM), for inactives: at the highest dose activity change, negative = inhibition, usual class: inhibitors; purified TGR, DTNB reduction, TNB absorbance 405 nm; further: nearly all actives have a fitted effect of over 60% in size
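First, TGR (20 nM dispensed) and NADPH were mixed with compound. Second, a 15 min room-temperature incubation followed. Third, further NADPH and then DTNB were added to start the reaction. Finally, TNB absorbance was monitored kinetically.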
Giardia FBPA inh: Giardia lamblia aldolase inhibition; actives 0.71% (n = 290,000); purified Giardia FBPA; Potency, µM (series often up to 59.6 µM), without a hit: at the highest dose activity, negative = inhibition, most hits filed as inhibitors; further: nearly all actives have a fitted effect of over 55% in size
Target sequence (A8B2U2 whole entry, looked up): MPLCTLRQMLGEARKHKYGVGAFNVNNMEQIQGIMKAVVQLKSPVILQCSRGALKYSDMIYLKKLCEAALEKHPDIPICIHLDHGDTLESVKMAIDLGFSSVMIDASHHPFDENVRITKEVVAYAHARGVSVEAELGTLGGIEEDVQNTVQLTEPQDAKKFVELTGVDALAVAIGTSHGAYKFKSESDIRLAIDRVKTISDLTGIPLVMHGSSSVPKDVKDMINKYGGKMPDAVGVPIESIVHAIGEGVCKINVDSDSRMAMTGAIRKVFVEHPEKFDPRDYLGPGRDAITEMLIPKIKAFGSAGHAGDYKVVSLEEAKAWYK
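40 nM FBPA preincubated 10 min at RT with compound (up to 57.5 uM final), then substrate plus GAPDH/TPI/NAD/arsenate coupling and diaphorase/resazurin added. Fluorescence read after 20 min at RT, 525/598 nm.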
AmpC detergent: inhibitors of E. coli AmpC beta-lactamase with detergent | actives 0.041% (n = 370,000) | Potency, µM (series often up to 114 µM), without a hit: at the highest dose activity change, negative = inhibition, most hits filed as inhibitors | AmpC hydrolysis of nitrocefin, absorbance 480 nm, 0.01% Triton | P00811;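 further: 0% = no-compound wells and -100% = no-enzyme wells; nearly all actives have a fitted effect of over 25% in size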
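20 mM phosphate pH 7.0 + 0.01% (detergent screen) or 0.0001% Triton X-100; 5.3 nM AmpC reagent; cpd preinc 15 min RT; nitrocefin (800 uM stock) to start; A480 q20 s × 4 min; Activity was normalised to no-enzyme and no-compound control wells.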
AmpC no deterg: AmpC beta-lactamase inhibition without detergent | P00811 | AmpC nitrocefin hydrolysis, absorbance 480 nm, 0.0001% Triton | Potency, µM (doses to about 57.1 µM), for the others: top-dose activity change, negative = inhibition, usual class: inhibitors | actives 0.52% (n = 330,000) | AID 485341;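 further: plate controls were no compound for no effect and no enzyme for full effect; nearly all actives have a fitted effect of over 20% in size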
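20 mM phosphate pH 7.0 + 0.01% (detergent screen) or 0.0001% Triton X-100; 5.3 nM AmpC reagent; cpd preinc 15 min RT; nitrocefin (800 uM stock) to start; A480 q20 s × 4 min; Activity was normalised to no-enzyme and no-compound control wells.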
RE007 growth inh: less growth of the S. pombe RE007 Vpr strain. Potency, µM (top dose mostly 92.2 µM), inactives show top-dose activity change, negative = less growth, usual class: inhibitors. AID 651644. actives 0.21% (n = 360,000). S. pombe RE007 Vpr strain, BacTiter-Glo ATP luminescence, 24 h; active means well fitted falling curve with a large enough effect; inconclusive means small, poorly fitted or top-dose-only effect; inactive means no such curve, though single readings can be large or run the other way; further: nearly all actives have a fitted effect of over 50% in size
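Fission yeast RE007 carrying one integrated HIV-1 vpr copy, seeded at OD 0.01 in PMG+AL medium with 23 nL pinned compound. Grown 24 h at 30 degrees; viability read by BacTiter-Glo luminescence after 5 min.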
Numbers without * were called inactive; ? = inconclusive; nt = no result shown; [ ] = dose if it differs, or a comment. Unless noted, the call rests on the fitted dose curve; in most records, active means well fitted curve in the direction sought with a large enough effect; inconclusive means small, poorly fitted or top-dose-only effect, or another doubt; inactive means no such curve, though single readings can be large; an effect the other way counts as inactive or inconclusive. Unless noted, on the % scale 0 is the no-effect control and ±100 the full control effect; potency means the concentration at half of the fitted maximal effect.

SMILES	Sm TGR block	Giardia FBPA inh	AmpC detergent	AmpC no deterg	RE007 growth inh
O=C(CSc1ccc(C(F)(F)F)cc1[N+](=O)[O-])Nc1ccccc1	5%	7%	5%	-23%	-5%
Cc1ccc(C2CC(=O)C(C=NCCN3CCN(C(=S)Nc4ccc(F)cc4)CC3)=C(O)C2)cc1 (stereo not given)	-16%	0%	3%	158%	3%
CCC(C(=O)n1cccc1C#N)c1ccccc1C (stereo not given)	50µM*	nt	6%	-11%	0%
COc1ccc2cc(/C=N/NC(=O)CN(c3ccccc3)S(=O)(=O)c3ccccc3)c(Cl)nc2c1	-8%	9%	-2%	-24%	nt
CCCCn1c(/C=C/c2ccco2)nc2ccccc21	10µM*	-25%	3%	-23%	0%
Cc1cccc(OCC(=O)N/N=C/c2sc(=O)n(Cc3cccc(C(=O)O)c3)c2Cl)c1	25µM*	16%	-4%	-35%	-10%
CCc1cc(C(=O)N/N=C/c2c(C)[nH]c3ccccc23)cs1	4%	-5%	3%	-39%	4%
Cn1c(N=Cc2ccc([N+](=O)[O-])cc2)c(N)c(=O)n(C)c1=O	nt	nt	nt	nt	7%
CCOC(=O)N1CCN(c2ccc(C(C)=O)cc2F)CC1C (stereo not given)	-7%	8%	-12%	29%	-1%
CC(C(=O)N(C)C1CCS(=O)(=O)C1)N1C(=O)/C(=C/c2ccco2)SC1=S (stereo not given)	25µM*	-28%	-10%	0%	-12%
O=C(Nc1nc(-c2ccc(Cl)cc2Cl)cs1)C1CCCO1 (stereo not given)	-2%	-6%	-3%	-7%	16µM*
O=C1c2oc3ccccc3c(=O)c2C(c2cccc(Cl)c2)N1c1ccccn1 (stereo not given)	0%	nt	-4%	nt	nt
FC(F)(F)c1cccc(N2CCN(C(=S)NC3CCCC3)CC2)c1	-9%	-2%	5%	0.25µM*	-25%
COCCCNC(=O)c1ccc([N+](=O)[O-])cc1	-2%	3%	-3%	8%	3%
Cc1cc2ccccc2n1CCNC(=O)c1ccc(Br)o1	13µM*	?	-4%	27%	18%
CCC(C)N(CC(=O)Nc1cccc(C)c1C)C(=O)CCl (stereo not given)	20µM*	-1%	-13%	-7%	6%
CCCc1cc(NCCCN(C)C)n2c(nc3ccccc32)c1C#N	40µM*	-29%	-5%	1%	nt
O=C(CCCN1C(=O)/C(=C/c2ccccc2)SC1=S)Nc1ccc(C(=O)O)c(O)c1	-1%	nt	3%	-35%	-16%
Cc1nc(N2CCCCC2)sc1C(=O)c1ccc(Cl)c([N+](=O)[O-])c1	-30%	-14%	-1%	8%	nt
CS(=O)(=O)c1nc(-c2cccs2)cc(C(F)(F)F)n1	7.9µM*	-2%	-13%	-14%	nt
O=C1/C(=C/c2ccco2)N=C(N2CCCCC2)N1c1ccccc1	45µM*	-11%	?	-25%	5%
COc1ccc(OC)c(-c2nnc3n(CCc4ccccc4)c(=O)c4ccccc4n23)c1	3%	nt	19%	nt	nt
CCC(=O)N1CCN(CCN=CC2=C(O)CC(C)(C)CC2=O)CC1	45µM*	5%	0%	-3%	4%
CC(C(=O)O)n1nnc2ccccc21 (stereo not given)	9%	5%	5%	-9%	-8%
COc1ccc(/C=N/N=C(\N)c2nonc2N)cc1	6%	1%	-5%	-26%	-15%
SMILES	Sm TGR block	Giardia FBPA inh	AmpC detergent	AmpC no deterg	RE007 growth inh
CCCS(=O)(=O)c1c(S(=O)(=O)CCC)c2c(C)cccn2c1C(=O)OC	10µM*	2%	?	3%	3%
Cn1c(=O)c(N)c2c3c(c(Br)ccc31)C(=O)c1ccccc1-2	13µM*	-7%	12%	-18%	23%
COc1ccc(NC(=O)N(C)C[C@H]2Oc3ccc(NC(=O)Cc4ccccc4)cc3CC(=O)N([C@H](C)CO)C[C@H]2C)cc1	nt	nt	nt	164%	7%
Cn1nnnc1SCC(=O)Nc1ccc(Br)cc1Cl	28µM*	-2%	?	-14%	-22%
CC(C)(C)C(=O)NC(NC(=S)Nc1sc2c(c1C#N)CCCC2)C(Cl)(Cl)Cl (stereo not given)	5%	nt	-7%	1.1µM*	2%
COc1ccc(CNC(=O)COC(=O)c2cc(-c3ccc(Cl)s3)nc3ccccc23)cc1	1%	2%	1%	-19%	0%
COC(=O)C1CSc2[nH]c(=O)sc2C1c1ccc(OC)c(OC)c1 (stereo not given)	7%	nt	-11%	-24%	-1%
COc1ccccc1CNC(=O)c1ccc(CS(=O)(=O)c2c(Cl)cccc2Cl)o1	-7%	nt	?	nt	nt
CCn1c(CNC(=O)Cc2ccc(OC)cc2)nnc1SCCOc1ccccc1	-23%	1%	?	58%	1%
Cc1cc(C)c2cc3c(N)c(C(=O)N4CCc5ccccc5C4)sc3nc2c1	-6%	2%	2%	0.32µM*	-2%
O=C(Nc1cnn(Cc2ccc(F)cc2)c1)c1cc2nc(-c3ccco3)cc(C(F)(F)F)n2n1	-2%	-7%	?	-24%	1%
COc1ccc(C(=O)C[n+]2cn(C(F)F)c3ccccc32)c(F)c1	10µM*	7%	3%	-22%	38%
COc1cc(C(=O)OCCCOC(=O)c2cc(OC)c(OC)c(OC)c2)cc(OC)c1OC	7%	10%	6%	-7%	2%
COc1cc(/C=C2\C(=O)ON=C2c2ccccc2)cc(OC)c1OC	8.9µM*	-6%	0%	-34%	4%
Cc1nn(CC(=O)c2ccc(Cl)s2)c(C)c1[N+](=O)[O-]	7%	1%	?	-45%	7%
O=C(NCCc1ccccc1)C(=O)Nc1nccs1	-9%	0%	-11%	-2%	8%
CCOC(=O)c1ccc(N2C(=O)c3n[nH]c(C)c3C2c2ccccc2)cc1 (stereo not given)	6%	6%	0%	-6%	10%
Cc1c(C(=O)N(Cc2ccco2)Cc2cccs2)oc2ccccc12	0%	nt	7%	-21%	-24%
COc1ccc(C(=O)COC(=O)CCN2C(=O)C3C4CCC(C4)C3C2=O)cc1 (stereo not given)	2%	1%	-10%	3%	2%
CCCOc1ccc(C(=O)CCN2CCCCC2)cc1	0.32µM*	-4%	5%	-4%	18µM*
